Data as given in PubChem BioAssay (EPA / NIEHS).
The source made the active and inactive calls. Rule for the calls: active = hit-call score of the fitted dose curve at least 0.9, where 1 is the maximum; inactive = score below 0.9.

Read-out: Matrix Metallopeptidase 9 (MMP9), MMP9 (gene 4318)
Experiment: BSK_KF3CT_MMP9: BioMAP Diversity Plus: KF3CT Assay for Matrix Metallopeptidase 9 (MMP9) Biomarker Activity (AID 2283074)
Details: primary human keratinocytes with fibroblasts; actives raise or lower the signal
Procedure: BSK_KF3CT is a cell-based, multiplexed-readout assay that uses keratinocytes and foreskin fibroblasts, a human skin primary cell co-culture, with measurements taken at 24 hours after chemical dosing in a 96-well plate.BSK_KF3CT_MMP9 is an assay component measured in the BSK_KF3CT assay. It measures MMP-9 antibody related to regulation of gene expression using ELISA technology.Data from the assay component BSK_KF3CT_MMP9 was analyzed into 1 assay endpoint. This assay endpoint, BSK_KF3CT_MMP9, was analyzed with bidirectional fitting relative to DMSO as the negative control and baseline of activity. Using a type of binding reporter, gain or loss-of-signal activity can be used to understand changes in the signaling as they relate to the gene MMP9. Furthermore, this assay endpoint can be referred to as a primary readout, because this assay has produced multiple assay endpoints where this one serves a signaling function. To generalize the intended target to other relatable targets, this assay endpoint is annotated to the protease intended target family, where the subfamily is matrix metalloproteinase.
The levels of cell surface (or secreted, indicated by the prefix "s") biomarker endpoints were measured by ELISA. Overt cytotoxicity to cells in confluent adherent cultures (all systems other than the BT system) was assessed by measuring total protein levels using sulforhodamine B (SRB) staining in parallel cultures at the time of biomarker measurements, indicated as SRB endpoints. For proliferation assays for adherent cell types, individual cell types are cultured at sub-confluence and relative cell numbers quantified by SRB staining at time points optimized for each system (48 h: 3C and CASM3C systems; 72 h: BT and HDF3CGF systems; 96 h: SAg system). SRB was performed by staining cells with 0.1% SRB after fixation with 10% TCA and reading wells at 560 nm.Viability and proliferation of PBMC (T cells) was quantified by Alamar Blue reduction for the SAg and BT systems. For PBMC viability (referred to as PBMC Cytotoxicity within the assay endpoint names), cells were plated (75,000/well in a 96-well plate) and then chemical samples added for 1 h before addition of activators, SEB and TSST-1 (20 ng/mL final concentration each). Cells were incubated for 90 h. Then, Alamar Blue (20 uL/well) (Invitrogen, Cat DAL1100) was added for 6 h, and the plates were read with a fluorescence microplate reader at 546/580 nm (excitation/emission). For PBMC proliferation, cells were plated and activated as above but incubated for only 16 h prior to addition of Alamar Blue. Plates were read after 6 h.

SMILES | outcome | AC50
COCC(=O)N(c1c(C)cccc1C)[C@H](C)C(=O)OC | inactive | –
Cc1ccccc1OP(=O)(Oc1ccccc1)Oc1ccccc1 | – | 8.99 µM (active)
CCCCCCCCCCCCN(C)C | inactive | –
Cc1cc(C(C)(C)c2ccc(O)c(C)c2)ccc1O | – | 15.2 µM (active)
N#CCCC(Br)(C#N)CBr (stereo not given) | – | 20 µM (active)
CC(C)O.CC(C)O.OCCN(CCO)CCO.OCCN(CCO)CCO.[Ti] | inactive | –
CCOP(=S)(OCC)SCS(=O)(=O)C(C)(C)C | inactive | –
OCCN(CCO)CCO | inactive | –
O=C(O)COc1cc(Cl)c(Cl)cc1Cl | inactive | –
c1ccc2sc(SNC3CCCCC3)nc2c1 | inactive | –
[Cl][Sn]([c]1ccccc1)([c]1ccccc1)[c]1ccccc1 | – | 0.0692 µM (active)
O=C(Cc1ccccc1)OCCc1ccccc1 | inactive | –
CCCCCCCCCCCCc1cccc(S(=O)(=O)O)c1 | – | 18 µM (active)
CCCCOC(=O)COC(=O)c1ccccc1C(=O)OCCCC | inactive | –
CCN(CC)C(=O)C(Cl)=C(C)OP(=O)(OC)OC | inactive | –
OC(Cc1ccccc1Cl)(Cn1[nH]cnc1=S)C1(Cl)CC1 (stereo not given) | inactive | –
O=[N+]([O-])c1cccc2ccccc12 | inactive | –
Cc1cc(C)cc(C)c1 | inactive | –
CC1(C)[C@H](C(=O)O[C@H](C#N)c2cccc(Oc3ccccc3)c2)[C@@H]1/C=C(\Cl)C(F)(F)F | – | 0.357 µM (active)
Clc1cccc(Cl)c1 | inactive | –

SMILES | outcome | AC50
CC(C)N(C(=O)CCl)c1ccccc1 | – | 29.6 µM (active)
O=[N+]([O-])c1ccc(Nc2ccccc2)cc1 | inactive | –
O=S(=O)(c1ccc(Cl)cc1)c1cc(Cl)c(Cl)cc1Cl | – | 0.58 µM (active)
Oc1cc(Cl)c(Cl)cc1Cl | inactive | –
Oc1cccc(-c2ccccc2)c1 | – | 31.5 µM (active)
CCCCN(CCCC)C(=S)[S-].CCCCN(CCCC)C(=S)[S-].[Ni+2] | inactive | –
O=c1oc2ccccc2c(O)c1C(CC(O)c1ccc(-c2ccc(Br)cc2)cc1)c1ccccc1 (stereo not given) | – | 19.1 µM (active)
O=C(O)C1(c2ccc3c(c2)OC[C@H](Cc2ccc(-c4ccccc4)cc2)[C@H]3O)CCCC1 | – | 12.9 µM (active)
C=CC(Cl)CCl (stereo not given) | inactive | –
O=C1C=CC(=O)c2ccccc21 | – | 5.16 µM (active)
O=S(=O)(C(Cl)(Cl)Cl)C(Cl)(Cl)Cl | – | 2.22 µM (active)
Cc1cc(Cl)ccc1OC(C)C(=O)O (stereo not given) | inactive | –
COc1ccccc1N | inactive | –
c1ccc(-c2cccc(-c3ccccc3)c2)cc1 | – | 8.97 µM (active)
O=C(N[C@H]1CN2CCC1CC2)c1ccc2c(c1)OCCO2 | inactive | –
Cc1ccc(OP(=O)(Oc2ccc(C)cc2C)Oc2ccc(C)cc2C)c(C)c1 | – | 8.84 µM (active)
CCOP(=O)(OCC)OC(=CCl)c1ccc(Cl)cc1Cl | – | 31.9 µM (active)
OC(Cc1ccccc1Cl)(Cn1cncn1)C1(Cl)CC1 (stereo not given) | inactive | –
CCOC(=O)CCN(SN(C)C(=O)Oc1cccc2c1OC(C)(C)C2)C(C)C | inactive | –
CC(C)=CC1C(C(=O)OCc2cccc(Oc3ccccc3)c2)C1(C)C (stereo not given) | inactive | –
